# From the supplement of paper PMC9023506
# Where a name gives a salt, the structure may show the parent alone.
# Key:
# Conditions in all cases: 10 µM; exposure time: 3 h pre-incubation + 3 h imaging
# [1] = system: Danio rerio larvae (5 dpf); assay: habituation to 1-s acoustic pulses, difference vs DMSO (percentage points (treated minus DMSO)); higher = more of the behaviour than the DMSO vehicle control
# How it was run: (§1)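 5-dpf wild-type zebrafish larvae in 96-well ProxiPlates were exposed to library drugs at 10 µM (diluted 1000× from DMSO stocks into egg water). There were 48 larvae per drug, exposed 3 h before and 3 h during imaging at 28.5 °C. Images taken every 6 s covered a 3-h program of rest, moving coloured lines and acoustic pulses, and an ImageJ macro scored movement and upper-half location. Each behaviour score is the treated-group mean minus the DMSO vehicle mean, in percentage points.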
# [2] = system: Danio rerio larvae (5 dpf); assay: optomotor response to red moving lines, difference vs DMSO (percentage points (treated minus DMSO)); higher = more of the behaviour than the DMSO vehicle control
# How it was run: as §1
# [3] = system: Danio rerio larvae (5 dpf); assay: activity during first hour (no stimuli), difference vs DMSO (percentage points (treated minus DMSO)); higher = more of the behaviour than the DMSO vehicle control
# How it was run: as §1
# [4] = system: Danio rerio larvae (5 dpf); assay: activity during period 15 (no stimuli), difference vs DMSO (percentage points (treated minus DMSO)); higher = more of the behaviour than the DMSO vehicle control
# How it was run: as §1
# [5] = system: Danio rerio larvae (5 dpf); assay: optomotor response to blue moving lines, difference vs DMSO (percentage points (treated minus DMSO)); higher = more of the behaviour than the DMSO vehicle control
# How it was run: as §1
# [6] = system: Danio rerio larvae (5 dpf); assay: optomotor response to green moving lines, difference vs DMSO (percentage points (treated minus DMSO)); higher = more of the behaviour than the DMSO vehicle control
# How it was run: as §1
# [7] = system: Danio rerio larvae (5 dpf); assay: startle response to 20-s acoustic pulses, difference vs DMSO (percentage points (treated minus DMSO)); higher = more of the behaviour than the DMSO vehicle control
# How it was run: as §1
# [8] = system: Danio rerio larvae (5 dpf); assay: excitability to 1-s acoustic pulses, difference vs DMSO (percentage points (treated minus DMSO)); higher = more of the behaviour than the DMSO vehicle control
# How it was run: as §1
# [9] = system: Danio rerio larvae (5 dpf); assay: optomotor response to fast red moving lines, difference vs DMSO (percentage points (treated minus DMSO)); higher = more of the behaviour than the DMSO vehicle control
# How it was run: as §1
structure (smiles),measurement,setting,value
Cc1cn([C@H]2C=C[C@@H](CO)O2)c(=O)[nH]c1=O [Stavudine],habituation to 1-s acoustic pulses,[1],-0.918
same,optomotor response to red moving lines,[2],9.7
same,activity during first hour,[3],-4.71
COc1ccc(-c2ccc3cc(C(=O)O)ccc3c2)cc1C12CC3CC(CC(C3)C1)C2 [Adapalene],optomotor response to red moving lines,[2],-12.7
same,activity during period 15,[4],-3.39
same,activity during first hour,[3],-0.0907
same,optomotor response to blue moving lines,[5],-1.19
same,optomotor response to green moving lines,[6],-2.82
same,startle response to 20-s acoustic pulses,[7],0.11
Nc1nc2[nH]cc(CCc3ccc(C(=O)N[C@@H](CCC(=O)O)C(=O)O)cc3)c2c(=O)[nH]1 [Pemetrexed],excitability to 1-s acoustic pulses,[8],2.29
same,optomotor response to red moving lines,[2],-7.22
same,activity during first hour,[3],1.38
same,optomotor response to blue moving lines,[5],1.87
same,optomotor response to green moving lines,[6],8.22
same,optomotor response,[9],-14.2
CC(=O)Oc1cc2c(s1)CCN(C(C(=O)C1CC1)c1ccccc1F)C2 (stereo unspecified) [Prasugrel],habituation to 1-s acoustic pulses,[1],2.1
same,activity during first hour,[3],-1.24
same,optomotor response to blue moving lines,[5],3.83
same,optomotor response to green moving lines,[6],-2.39
same,optomotor response,[9],-8.05
COc1ccc(Cl)cc1C(=O)NCCc1ccc(S(=O)(=O)NC(=O)NC2CCCCC2)cc1 [Glibenclamide],optomotor response to red moving lines,[2],10.2
same,activity during first hour,[3],1.18
same,optomotor response to blue moving lines,[5],1.29
CC(C)CN(C[C@@H](O)[C@H](Cc1ccccc1)NC(=O)O[C@H]1CO[C@H]2OCC[C@H]21)S(=O)(=O)c1ccc(N)cc1 [Darunavir],optomotor response to red moving lines,[2],4.11
same,activity during first hour,[3],12.6
same,optomotor response to blue moving lines,[5],8.12
same,optomotor response,[9],1.68
CCOc1ccccc1OCCN[C@H](C)Cc1ccc(OC)c(S(N)(=O)=O)c1 [Tamsulosin hydrochloride],habituation to 1-s acoustic pulses,[1],-0.195
same,optomotor response to red moving lines,[2],-6.78
same,activity during period 15,[4],2.6
same,activity during first hour,[3],7.36
same,optomotor response to blue moving lines,[5],2.91
CCCc1nc2c(C)cc(-c3nc4ccccc4n3C)cc2n1Cc1ccc(-c2ccccc2C(=O)O)cc1 [Telmisartan],excitability to 1-s acoustic pulses,[8],12.8
same,optomotor response to red moving lines,[2],-8.2
same,activity during period 15,[4],-7.63
same,activity during first hour,[3],-6.28
same,startle response to 20-s acoustic pulses,[7],3.69
COc1cc2nccc(Oc3ccc(NC(=O)C4(C(=O)Nc5ccc(F)cc5)CC4)cc3)c2cc1OC,excitability to 1-s acoustic pulses,[8],17.1
same,optomotor response to red moving lines,[2],-13.9
same,activity during first hour,[3],20
same,startle response to 20-s acoustic pulses,[7],-5.31
OCCOCCN1CCN(C2=Nc3ccccc3Sc3ccccc32)CC1 [Quetiapine hemifumarate],excitability to 1-s acoustic pulses,[8],9.86
same,activity during first hour,[3],12.9
same,optomotor response to blue moving lines,[5],19.9
same,optomotor response,[9],-5.91
O=C(NCC1CCCCN1)c1cc(OCC(F)(F)F)ccc1OCC(F)(F)F (stereo unspecified) [Flecainide acetate],excitability to 1-s acoustic pulses,[8],5.58
same,activity during period 15,[4],-6.75
same,activity during first hour,[3],0.441
same,optomotor response to blue moving lines,[5],9.21
same,startle response to 20-s acoustic pulses,[7],1.77
CC(C)Nc1cccnc1N1CCN(C(=O)c2cc3cc(NS(C)(=O)=O)ccc3[nH]2)CC1 [Delavirdine mesylate],optomotor response to red moving lines,[2],-0.668
same,activity during first hour,[3],-1.59
same,optomotor response to blue moving lines,[5],-0.42
same,startle response to 20-s acoustic pulses,[7],-4.51
CCN(CC)CCNC(=O)c1c(C)[nH]c(/C=C2\C(=O)Nc3ccc(F)cc32)c1C [Sunitinib malate],activity during period 15,[4],-14.6
same,activity during first hour,[3],-14.4
same,optomotor response to blue moving lines,[5],-5.69
same,optomotor response,[9],10.6
N[C@@H]1[C@H]2CN(c3nc4c(cc3F)c(=O)c(C(=O)O)cn4-c3ccc(F)cc3F)C[C@@H]12 [Trovafloxacin mesylate],habituation to 1-s acoustic pulses,[1],-3.6
same,excitability to 1-s acoustic pulses,[8],11.3
same,optomotor response to red moving lines,[2],4.89
same,activity during first hour,[3],5.81
C[C@H](Cc1cc2c(c(C(N)=O)c1)N(CCCO)CC2)NCCOc1ccccc1OCC(F)(F)F [Silodosin],optomotor response to red moving lines,[2],6.25
same,activity during first hour,[3],-1.39
same,optomotor response to green moving lines,[6],1.5
Clc1ccc(COC(Cn2ccnc2)c2ccc(Cl)cc2Cl)c(Cl)c1 (stereo unspecified) [Miconazole nitrate],habituation to 1-s acoustic pulses,[1],-15.5
same,optomotor response to red moving lines,[2],-8.36
same,activity during period 15,[4],-12.8
same,activity during first hour,[3],-18.4
CC(C)c1ccc2oc3nc(N)c(C(=O)O)cc3c(=O)c2c1 [Amlexanox],habituation to 1-s acoustic pulses,[1],-1.39
same,optomotor response to red moving lines,[2],-3.59
same,activity during first hour,[3],6.6
same,optomotor response to green moving lines,[6],-0.74
same,startle response to 20-s acoustic pulses,[7],0.978
CC(C)(C(=O)O)c1ccc(C(O)CCCN2CCC(C(O)(c3ccccc3)c3ccccc3)CC2)cc1 (stereo unspecified) [Fexofenadine hydrochloride],excitability to 1-s acoustic pulses,[8],-6.48
same,optomotor response to red moving lines,[2],3.62
same,activity during first hour,[3],5.4
COC(c1ccccc1)(c1ccccc1)[C@H](Oc1nc(C)cc(C)n1)C(=O)O [Ambrisentan],excitability to 1-s acoustic pulses,[8],-1.87
same,activity during period 15,[4],-4.72
same,activity during first hour,[3],1.9
same,optomotor response to blue moving lines,[5],-7.26
same,startle response to 20-s acoustic pulses,[7],5.96
Nc1nc(Cl)nc2c1ncn2[C@@H]1O[C@H](CO)[C@@H](O)[C@@H]1F [Clofarabine],activity during first hour,[3],-3.77
CO[C@H]1/C=C/O[C@@]2(C)Oc3c(C)c(O)c4c(O)c(c5c(nc6cc(C)ccn65)c4c3C2=O)NC(=O)/C(C)=C\C=C\[C@H](C)[C@H](O)[C@@H](C)[C@@H](O)[C@@H](C)[C@H](OC(C)=O)[C@@H]1C [Rifaximin],habituation to 1-s acoustic pulses,[1],-3.04
same,excitability to 1-s acoustic pulses,[8],4.07
same,activity during period 15,[4],-11.6
same,activity during first hour,[3],-0.0836
same,optomotor response to blue moving lines,[5],9.62
CN(C)CCC[C@@]1(c2ccc(F)cc2)OCc2cc(C#N)ccc21 [Escitalopram oxalate],activity during first hour,[3],-24.4
same,optomotor response to blue moving lines,[5],1.97
same,startle response to 20-s acoustic pulses,[7],-6.28
same,optomotor response,[9],-7.01
OCCN1C[C@H](O)[C@@H](O)[C@H](O)[C@H]1CO [Miglitol],optomotor response to red moving lines,[2],9.81
same,activity during first hour,[3],-1.33
CCCCCCCN(CC)CCCC(O)c1ccc(NS(C)(=O)=O)cc1 (stereo unspecified) [Ibutilide hemifumarate],optomotor response to red moving lines,[2],10.1
same,activity during first hour,[3],-4.99
